Hit rate of the full screen: of about 69,000 compounds, about 8,600 (12%) showed an effect of 50% or more. What follows is part of a selection rich in strong results, with near analogues and random picks from the rest.
These compounds were tested on Plasmodium berghei (assay: Screen against P. berghei liver stage (PbLuc), transformed with Luciferase, at 10uM). Settings: tested at 10 uM.
Assay type: functional, HepG2

Structure (SMILES) | INHIBITION [%]
O=C(NCC1(c2cccs2)CCCCC1)N1CCOC(CO)C1 (stereo not given) | -39.4
COc1cc(-n2cccc2)c(Cl)cc1C(=O)NS(C)(=O)=O | 23.7
CCC[C@H]1CN(Cc2ccc3c(c2)OCCO3)C[C@@H]1NC(=O)COC | 37.6
CCOC(=O)Cn1nnnc1-c1ccccc1 | 64
CC1c2ncc(Cn3cccn3)n2CCN1Cc1ccc(F)cc1 (stereo not given) | 54.8
CC1=Nc2c(c(=O)[nH]n2C(C)C)C(c2ccccc2)S1 (stereo not given) | 7.11
O=C(Cn1c(=O)[nH]c2cn(-c3ccccc3)c(=O)n21)NC1CCCCC1 | -6.61
CCc1cnc(CN(C)C(=O)NC2CCN(c3ccccc3)C2)s1 (stereo not given) | -53.7
CCOC(=O)Cn1c(=O)c(OCC)nc2cnccc21 | 42.6
Cc1ncsc1C(=O)Nc1ccccn1 | 25.2
COc1ccc(CN(C)C(=O)CCC(=O)c2cccs2)c(OC)c1OC | 50.1
Cn1nnnc1SCC1(O)CCCCC1 | 1.74
c1cnnc(N2CCCC(NCc3nc(-c4ccsc4)no3)C2)c1 (stereo not given) | 59.3
CC(C)N(C)C(=O)C1=NOC2(CCN(C(=O)c3ccc(Cl)cc3)C2)C1 (stereo not given) | -6.53
Cc1nn(C2CCS(=O)(=O)C2)c(O)c1Cc1cccc(Cl)c1 (stereo not given) | 28.5
NCC1CCC(C(NC(=O)c2cccc(F)c2)c2ccccn2)CC1 (stereo not given) | 14.4
COC(=O)CN(C(=O)C(C)c1c(F)cccc1F)c1cccc(C)n1 (stereo not given) | 76
CN(Cc1ccc(-n2cccn2)cc1)c1nc(N)nc2c1CCNCC2 | 45
CCc1noc(C)c1C(=O)N1CCCC1Cn1cccn1 (stereo not given) | 45.7
CCc1[nH]n(C)c(=N)c1-c1ccc2c(c1)OCO2 | 53.6
CC(NCc1cnc(N2CCOCC2)nc1)c1ccc(Cl)s1 (stereo not given) | 51.8
c1cnn([C@@H]2CN(Cc3nccs3)[C@@H]3CCCO[C@@H]32)c1 | 63.5

Structure (SMILES) | INHIBITION [%]
COc1ccncc1NCc1cscn1 | 21.6
O=C1NCC(C(=O)NCc2ccccc2CN2CCOCC2)N1 (stereo not given) | 15.2
C=C(C)Cn1nnc(C2(NC(=O)c3ccccc3)CCCC2)n1 | 71.2
COCc1nn(C(C)C)c2c1CCN(Cc1ccccn1)C2 | -18.4
CC(C)C(=O)NCCNC(=O)CCOc1cccc(F)c1 | 48.45
O=C1CC2(CCN(Cc3ccco3)C2)CN1c1ccc2c(c1)OCO2 (stereo not given) | 78.8
Cc1nc(CCNC(=O)NCc2cccc(N(C)C)n2)cs1 | -24.3
Cc1cc(Nc2ccc(F)cn2)cc(C2CCCN2)n1 (stereo not given) | 34.9
CC(C)c1nc(CNc2nccc(CCC(F)(F)F)n2)cs1 | 16.2
Cc1cc(C2CCCN(CCCS(C)(=O)=O)C2)n[nH]1 (stereo not given) | 11.9
Cn1ccc2cc(C(=O)NC3CCS(=O)(=O)C3)ccc21 (stereo not given) | -42.5
CCn1c(CC2CCN(C(=O)c3cc(C(C)C)n[nH]3)CC2)n[nH]c1=O | 41.5
Cc1nccn1CCC1CCN(C(C)C)CC1 | 38.8
CNC(=O)c1cn[nH]c1C1CCN(Cc2cccc(C)c2OC)C1 (stereo not given) | 6.32
CCn1c(C)nnc1SCCNC(=O)c1sc(C(C)C)nc1C | -12.1
OC1CCN(C2CCN(c3ccc(Cn4ccnc4)cn3)CC2)CC1 | 24.4
CN(Cc1nnc2ccccn12)C(=O)CCNC(=O)C(C)(C)C | 8.77
CS(=O)(=O)NCCCN1CCCC1c1cccc(Br)c1 (stereo not given) | -5.25
Cc1csc(CN2CCC[C@]3(C[C@@H](OCC4CC4)CO3)C2)n1 | 35.6
CCC(Nc1nccc(C2CCCC2)n1)c1ncccc1C (stereo not given) | -24.8
Cc1ccc(CN2CCn3c(CNS(C)(=O)=O)nnc3C2)s1 | 50.9
CCCNC(=O)CSCc1ccc(S(=O)(=O)N(C)C)o1 | 53.7

Structure (SMILES) | INHIBITION [%]
CN(C)[C@@H]1CCN(C(=O)c2cccn2C)[C@H]1Cc1cnn(C)c1 | 57.9
O=C(c1ccc[nH]1)N1CCO[C@]2(CCC[C@@H]2COc2cccnc2)C1 | -34.7
O=C(c1cccs1)N1CCCC(c2cc(C(F)F)n3ncnc3n2)C1 (stereo not given) | 40
CCS(=O)(=O)N1Cc2c(Cn3cccc3)nn(C(C)C)c2C1 | 12.1
CN(C)C[C@@H]1C[C@@H]2CN(C(=O)c3ccoc3)CC[C@@H]2N1CC1CC1 | 25.7
Cc1cc(NC(=O)CN2CCCC2c2noc(C(C)C)n2)n(C)n1 (stereo not given) | 6.81
CCN1C[C@H]2[C@@H](C1)N(S(=O)(=O)c1ccccc1F)CC[C@H]2OC | 32.2
Cc1cccnc1CN(C)c1ncnc2[nH]ccc12 | -76.9
CC(=O)N1C[C@H]2CC[C@@H](C1)N(S(=O)(=O)c1ccccc1Cl)C2 | -7.2
Cc1nccc(CNC(=O)CCc2c(C)nc3cc(O)nn3c2C)n1 | -9.19
CCN(CC)CC1CN(CCc2ccccc2)Cc2nccn2C1 (stereo not given) | 0.139
Cc1noc(C2CCCN(C(=O)c3cc(Cl)c(Cl)n3C)C2)n1 (stereo not given) | 51.4
Cc1ccc2ncccc2c1CN1CC[C@H](N(C)C)[C@H](CCC(=O)O)C1 | -102
Cc1csc2ncnc(N3CCC(Cn4cc(C(C)(C)O)nn4)CC3)c12 | 84.2
CC(C)c1nc(CN2CCN(C(=O)CC3CCCCC3)CC2)no1 | -3.21
O=c1[nH]c2c(c(=O)n1C1CCCCC1)CCC2NCc1ccccc1 (stereo not given) | 52.1
Cc1noc([C@@]23CCO[C@@H]2CCN(C(=O)c2cc(C)on2)C3)n1 | 61.9
O=C1COC2(CCN(C(=O)C3CC=CC3)CC2)CN1Cc1cccnc1 | -3.24
OC(COCc1ccccc1F)CN1CCC(Cn2cccn2)CC1 (stereo not given) | 46.3
COCCC(=O)N1CCC(c2ccc3c(NC(C)C)n[nH]c3n2)C1 (stereo not given) | -36.4
COc1cccc(Cl)c1C(C(=O)O)N1CCC(Cn2cccn2)CC1 (stereo not given) | -47
Cc1nn(Cn2ccc(C(=O)N3CCC(C)CC3)n2)c(C)c1Cl | -20.8

Structure (SMILES) | INHIBITION [%]
Cc1ccc(C(=O)N(C2CC2)C2CC(=O)NC2=O)cc1F (stereo not given) | 50.3
CN(CC(=O)N1CCOC(CCc2ccccc2)C1)Cc1ccccn1 (stereo not given) | 54.2
Cn1cc(C(=O)Nc2ccc3c(c2)CN(C(=O)C2CC2)CC3)nn1 | -7.25
Cc1nnc(-c2cccc(N3CCC(NC4CCSC4)CC3)c2)s1 (stereo not given) | 18.9
CCc1nc(C2CCCN2CC(=O)N2CCc3ccccc32)no1 (stereo not given) | 23.5
O=S(=O)(NCCn1cc(C2CCCNC2)nn1)c1ccc(Cl)cc1 (stereo not given) | 35.4
CN(C)Cc1ccccc1Cn1cncc1-c1cnn(C)c1 | 12.8
CCOc1ccc(OCc2nc3c(c(=O)[nH]2)CCNC3)cc1 | 26.7
CCOC(=O)[C@]12CCCN(Cc3nccs3)C[C@H]1CN(CCOC)C2 | -14.4
CN(C)C(C(=O)NCC1(O)CCCCC1)c1c(F)cccc1F (stereo not given) | -21.2
Cc1cc2ccccc2n1CCC(=O)NCc1ncc[nH]1 | 20.5
Cc1ccc(CN2C[C@H]3OC(=O)N(Cc4ccccn4)[C@H]3C2)o1 | 22.9
CCCNC(=O)COc1cccc(-c2nc(C(C)C)no2)c1 | 31.3
C1CN(CC2CCOCC2)Cc2c(COCC3CC3)nnn2C1 | 8.03
c1cc(-c2ccc3nc(C4CCN(CC5CC5)CC4)nn3c2)ccn1 | 47.9
O=C1NC(=O)c2c3c(nc(O)c21)CCCC3 | 29.3
Cc1nc(C)n(CC2CN(CC(=O)Nc3nccs3)CCO2)n1 (stereo not given) | 30.1
Cn1c(C2CC2)nc2cc(NC(=O)C3CC=CC3)ccc21 | -22.4
Cc1cc(C(=O)N2CCNC(c3ccccc3)C2)c2ccc(F)cc2n1 (stereo not given) | 36.9
Cc1nc(C)n(CC2CCCN(Cc3cccc(C(N)=O)c3)C2)n1 (stereo not given) | -43.5
CC(C)N1CCc2c(C#N)c(NCc3ccco3)n3cnnc3c2C1 | 37.1
Cc1nc(CN2CC3(CCN(c4nccs4)C3)CC2=O)cs1 (stereo not given) | -3.52

Structure (SMILES) | INHIBITION [%]
COc1ccc(S(=O)(=O)NCC(N)c2ccccc2)c(C)c1 (stereo not given) | 24.8
COCc1ncc(CN2CCC(Oc3ccccc3OC)CC2)cn1 | -20.6
Cc1ccc(N2CCCC(NCc3cscn3)C2)nn1 (stereo not given) | 26.8
CC(C)N(C)Cc1cn2c(n1)CN(C(=O)c1ccc[nH]1)CC2 | 63.7
O=C(CCn1cncn1)NC1(c2cccc(Br)c2)CCC1 | 33.5
Cc1[nH]c(=O)[nH]c(=O)c1CN1CCCC(CCc2c(F)cccc2F)C1 (stereo not given) | 6.8
CN(Cc1ccoc1)C(=O)C1CCN(C(=O)C2CCCC2)CC1 | 61.1
CNc1nc2cn(C3CC(C)(C)NC(C)(C)C3)c(=O)c-2c[nH]1 | 25.1
Cc1ccc2oc([C@H]3CCN(Cc4ccccc4)C3)nc2c1 | 22.3
CCOCCCNC(=O)C1(C)CCC(=O)N1c1ccccc1F (stereo not given) | 37.4
CNC1CCCN(Cc2noc(C3CC3)n2)C1 (stereo not given) | -17.4
Cc1cc(C)n(CC2CCCN2CC(=O)N(C)Cc2ccc(C)o2)n1 (stereo not given) | 45.7
O=C1C[C@@H]2CC[C@H](CN1)N2c1cc(-c2ccccc2F)nc2ccnn12 | -7.53
CN(Cc1ccco1)C[C@H]1OC[C@@H]2CCN(Cc3cccnc3)C[C@@H]21 | 41.4
O=C(CCO)N[C@H]1CN(CC2CCC2)C[C@@H]1c1ccccc1 | -13.1
CC(=O)NCCNC(=O)NCC1Cc2ccccc2O1 (stereo not given) | 1.56
CN(c1ncnc2sccc12)C1CCCN(c2cccnn2)C1 (stereo not given) | 7.18
CC[C@@H](Cn1ncc2ccccc2c1=O)NC(=O)c1ccco1 | 34.1
COC1COC2(CCN(Cc3ccccc3Cl)CC2)C1 (stereo not given) | -40.3
O=C(C1CCCC1)N1CCCC(c2nc(O)cc(-c3ccncc3)n2)C1 (stereo not given) | 18.3
c1coc(CN2CCO[C@H]3[C@@H](OCC4CC4)CC[C@@H]32)c1 | 6.67
Cc1cc(CNc2ccnn2CC(C)C)ccc1-n1cncn1 | 89.7
